Data: PubChem BioAssay AID1159580 (chemical genetic matrix, 2015)
In all, about 5,500 compounds went through this assay and about 2,000 (36%) were called active. Not shown: some 18% with an inconclusive outcome. Cut-off read from the data, not from the text of the source: active = normalized growth mostly below about 0.91 (no sharp cut-off); inconclusive = no clear call, values can overlap the other calls; inactive = mostly above about 0.92. This is one part of the list.

Assay: chemical genetic growth profiling, strain panel (AID 1159580);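 note: tested at 20 µM; growth read once vehicle control cultures reached saturation at 30 °C; 1 = growth at the plate median or of vehicle wells; lower values mean less growth of the strain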
Conditions: S. cerevisiae deletion strains, growth OD

Measured: normalized growth

CCCCC(=O)Oc1ccccc1C(=O)O
inactive: locus YAL021C, strain ccr4, stronger effect = lower value 0.989 | locus YAL026C, strain drs2, stronger effect = lower value 0.991 | locus YAL030W, strain snc1, stronger effect = lower value 0.989 | locus YBL061C, strain skt5, stronger effect = lower value 0.982 | locus YBR009C, strain hhf1, stronger effect = lower value 0.988 | locus YBR023C, strain chs3, stronger effect = lower value 0.993 | locus YBR171W, strain sec66, stronger effect = lower value 0.952 | locus YBR231C, strain swc5, stronger effect = lower value 0.989 | locus YBR279W, strain paf1, stronger effect = lower value 1 | locus YCL011C, strain gbp2, stronger effect = lower value 0.979 | locus YCL016C, strain dcc1, stronger effect = lower value 0.971 | locus YCL061C, strain MRC1, stronger effect = lower value 0.986 | locus YCL069W, strain vba3, stronger effect = lower value 0.996 | locus YCR088W, strain abp1, stronger effect = lower value 0.976 | locus YDL005C, strain med2, stronger effect = lower value 0.938 | locus YDL040C, strain nat1, stronger effect = lower value 0.989 | locus YDR001C, strain nth1, stronger effect = lower value 0.971 | locus YDR069C, strain doa4, stronger effect = lower value 0.986 | locus YDR137W, strain rgp1, stronger effect = lower value 0.963 | locus YDR159W, strain sac3, stronger effect = lower value 0.953 | locus YDR195W, strain ref2 0.981 | locus YDR297W, strain sur2, stronger effect = lower value 0.988 | locus YDR334W, strain swr1, stronger effect = lower value 0.994 | locus YDR335W, strain msn5, stronger effect = lower value 0.98 | locus YDR392W, strain spt3, stronger effect = lower value 0.997 | locus YEL003W, strain gim4, stronger effect = lower value 0.983 | locus YEL037C, strain rad23, stronger effect = lower value 0.984 | locus YEL061C, strain CIN8 (second series), stronger effect = lower value 0.982 | locus YER015W, strain faa2, stronger effect = lower value 0.991 | locus YER016W, strain bim1, stronger effect = lower value 0.977 | locus YER111C, strain swi4, stronger effect = lower value 0.938 | locus YER155C, strain BEM2 (second series), stronger effect = lower value 0.964 | locus YFR010W, strain ubp6, stronger effect = lower value 1 | locus YGL167C, strain pmr1, stronger effect = lower value 0.957 | locus YGL173C, strain kem1, stronger effect = lower value 0.981 | locus YGL227W, strain vid30, stronger effect = lower value 0.965 | locus YGL240W, strain doc1, stronger effect = lower value 0.971 | locus YGL253W, strain hxk2, stronger effect = lower value 0.989 | locus YHR013C, strain ard1, stronger effect = lower value 0.938 | locus YHR027C, strain rpn1, stronger effect = lower value 0.964 | locus YHR030C, strain SLT2, stronger effect = lower value 0.974 | locus YHR079C, strain IRE1, stronger effect = lower value 0.988 | locus YHR142W, strain chs7, stronger effect = lower value 0.962 | locus YJL092W, strain hpr5, stronger effect = lower value 0.971 | locus YJL095W, strain BCK1 (second series), stronger effect = lower value 0.955 | locus YJL095W, strain BCK1, stronger effect = lower value 0.989 | locus YJL115W, strain asf1, stronger effect = lower value 0.971 | locus YJL129C, strain trk1, stronger effect = lower value 0.946 | locus YJL154C, strain vps35, stronger effect = lower value 0.964 | locus YJL164C, strain tpk1, stronger effect = lower value 0.981 | locus YJL166W, strain qcr8, stronger effect = lower value 0.984 | locus YJR066W, strain TOR1, stronger effect = lower value 0.935 | locus YKL160W, strain elf1, stronger effect = lower value 0.962 | locus YKR026C, strain gcn3, stronger effect = lower value 0.986 | locus YKR091W, strain srl3, stronger effect = lower value 0.971 | locus YLL001W, strain dnm1, stronger effect = lower value 0.985 | locus YLL026W, stronger effect = lower value 0.983 | locus YLL041C, strain sdh2, stronger effect = lower value 0.986 | locus YLR027C, strain aat2, stronger effect = lower value 0.973 | locus YLR113W, strain HOG1, stronger effect = lower value 0.944 | locus YLR221C, strain rsa3, stronger effect = lower value 1.01 | locus YLR258W, strain gsy2, stronger effect = lower value 0.983 | locus YLR262C, strain YPT6 (second series), stronger effect = lower value 0.973 | locus YLR320W, strain mms22, stronger effect = lower value 0.996 | locus YLR342W, strain FKS1, stronger effect = lower value 0.979 | locus YLR357W, strain rsc2, stronger effect = lower value 0.96 | locus YLR370C, strain arc18, stronger effect = lower value 0.971 | locus YLR384C, strain iki3, stronger effect = lower value 0.956 | locus YML120C, strain ndi1, stronger effect = lower value 0.994 | locus YMR058W, strain fet3, stronger effect = lower value 0.979 | locus YMR125W, strain sto1, stronger effect = lower value 0.959 | locus YMR129W, stronger effect = lower value 0.98 | locus YMR205C, strain PFK2, stronger effect = lower value 0.981 | locus YMR231W, strain pep5, stronger effect = lower value 0.967 | locus YNL071W, strain lat1, stronger effect = lower value 1 | locus YNL183C, strain NPR1, stronger effect = lower value 0.936 | locus YNL209W, strain ssb2, stronger effect = lower value 0.974 | locus YNL248C, strain rpa49, stronger effect = lower value 0.959 | locus YNL322C, strain KRE1 (second series), stronger effect = lower value 0.944 | locus YNR049C, strain mso1, stronger effect = lower value 0.988 | locus YOR001W, strain rrp6, stronger effect = lower value 1.01 | locus YOR070C, strain gyp1, stronger effect = lower value 0.972 | locus YOR080W, strain dia2, stronger effect = lower value 0.956 | locus YOR083W, strain WHI5, stronger effect = lower value 0.927 | locus YOR106W, strain vam3, stronger effect = lower value 0.972 | locus YOR231W, strain MKK1, stronger effect = lower value 0.966 | locus YOR265W, strain rbl2, stronger effect = lower value 0.99 | locus YOR270C, strain vph1, stronger effect = lower value 0.96 | locus YOR290C, strain snf2, stronger effect = lower value 0.971 | locus YPL051W, strain arl3, stronger effect = lower value 0.994 | locus YPL078C, strain atp4, stronger effect = lower value 0.977 | locus YPL106C, strain sse1, stronger effect = lower value 0.953 | locus YPL240C, strain hsp82, stronger effect = lower value 0.976 | locus YPL256C, strain CLN2, stronger effect = lower value 0.953
